Source: PubChem (Paczesny and Yang Labs, IUPUI and University of Michigan)
This is one part of a sample in which hits are shown more often than they occur.
ST2 IL33 inh – IL1RL1 inhibition | inhibition, % for hits at 17 µM | 78,000 compounds, 2.3% hits | AlphaLISA ST2-Fc/biotin-IL-33 interaction, 1 h | Q01638; in the data active = inhibition above about 30%
Target sequence (Q01638 whole entry, looked up): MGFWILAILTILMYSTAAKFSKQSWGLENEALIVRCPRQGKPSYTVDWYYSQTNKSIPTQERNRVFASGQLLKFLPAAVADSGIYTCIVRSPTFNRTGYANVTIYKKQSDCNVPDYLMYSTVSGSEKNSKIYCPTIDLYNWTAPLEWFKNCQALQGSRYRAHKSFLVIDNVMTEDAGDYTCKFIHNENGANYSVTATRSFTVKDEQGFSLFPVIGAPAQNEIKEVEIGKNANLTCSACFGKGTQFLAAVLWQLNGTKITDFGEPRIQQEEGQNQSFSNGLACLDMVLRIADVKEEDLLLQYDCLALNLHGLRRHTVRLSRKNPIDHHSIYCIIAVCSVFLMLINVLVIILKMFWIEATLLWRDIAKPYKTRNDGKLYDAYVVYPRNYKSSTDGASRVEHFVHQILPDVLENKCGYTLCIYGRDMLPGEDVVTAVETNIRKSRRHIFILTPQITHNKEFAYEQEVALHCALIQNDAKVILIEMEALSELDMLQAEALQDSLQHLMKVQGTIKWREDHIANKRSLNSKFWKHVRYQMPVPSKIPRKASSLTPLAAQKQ
Numbers stand for hits.

Results for Cc1cc(C(=O)CN2CCOCC2)c(C)n1-c1cccc(F)c1 ?
ST2 IL33 inh: inactive

How did CCN(CC)CCCNC(=O)CN1C(=O)/C(=C\c2ccc(Cl)cc2)Sc2ccccc21 do in these assays?
ST2 IL33 inh: inactive

How did CC1=NN(c2ccc(Cl)c(Cl)c2)C(=O)/C1=C/c1ccc(C)c([N+](=O)[O-])c1 do in these assays?
ST2 IL33 inh: inactive

Results for COC(=O)c1ccc(-c2noc(CN3CCC(C(O)c4cccs4)CC3)n2)cc1 (configuration not stated) ?
ST2 IL33 inh: inactive

Results for Cc1cccc(NC(=O)c2cc3cc(Cl)cc(Cl)c3oc2=O)c1 ?
ST2 IL33 inh: inactive

Results for O=C(CN1C(=O)/C(=C\c2cccc(Cl)c2)Sc2ccccc21)NCc1cccnc1 ?
ST2 IL33 inh: inactive

How did COc1ccc(Cl)cc1NC(=O)c1cc2c(=O)n3ccccc3nc2s1 do in these assays?
ST2 IL33 inh: 37%

Results for COc1ccc(N2C(=O)C3C(c4ccc(F)cc4)OC4(C(=O)c5ccccc5C4=O)C3C2=O)cc1 (configuration not stated) ?
ST2 IL33 inh: inactive

What do the screens show for `CNc1ccc(Cl)cc1C(=O)NCCn1c(C)cc(C)nc1=O`?
ST2 IL33 inh: inactive

What do the screens show for `CC(=O)N1CCn2c3c(c4cc(C5CCCCC5)ccc42)CCCC31` (configuration not stated)?
ST2 IL33 inh: inactive

What do the screens show for `O=[N+]([O-])c1ccc(N2CCOCC2)cc1NCc1ccco1`?
ST2 IL33 inh: inactive

How did O=C(O)c1ccc(C(=O)O)c(-c2ccccc2)c1 do in these assays?
ST2 IL33 inh: inactive

What do the screens show for `CC(C)NC(=O)CN1C(=O)C2CCCCN2c2ccc(S(=O)(=O)N3CCCCC3)cc21` (configuration not stated)?
ST2 IL33 inh: inactive

How did O=S(=O)(c1ccc(Cl)cc1)c1nc(/C=C/c2ccccc2)oc1N1CCOCC1 do in these assays?
ST2 IL33 inh: 31%

What do the screens show for `O=C(O)CSCCc1ccncc1`?
ST2 IL33 inh: inactive

What do the screens show for `O=C(c1ccc(Br)o1)N1CCN=C1SCc1ccc(Br)cc1`?
ST2 IL33 inh: inactive

Results for NNC(=O)C(=O)Nc1nc(-c2ccc(Cl)cc2)cs1 ?
ST2 IL33 inh: inactive

What do the screens show for `CCN1C(=O)/C(=C2\SC(N)=NC2=O)c2cc(Br)ccc21`?
ST2 IL33 inh: inactive

Results for c1ccc(N2CCN(Cc3ccco3)CC2)cc1 ?
ST2 IL33 inh: inactive

How did C=CCSc1nnc2c(n1)OC(c1ccccn1)N(C(C)=O)c1ccccc1-2 (configuration not stated) do in these assays?
ST2 IL33 inh: inactive

How did COCC(=O)NC[C@@H]1C=C(C)[C@H](CC(=O)O)C[C@H]1C(C)C do in these assays?
ST2 IL33 inh: 32%

Results for CCOC(=O)C1(CCOc2ccccc2)CCN(Cc2cccc(C)n2)CC1 ?
ST2 IL33 inh: 83.0%

How did CC(C)(C)c1ccc(OCC(O)CN2CCCC2)cc1 (configuration not stated) do in these assays?
ST2 IL33 inh: inactive

What do the screens show for `CCOC(=O)c1c(NC(=O)c2ccc(C#N)cc2)sc2c1CCCCC2`?
ST2 IL33 inh: inactive

What do the screens show for `C=CCOc1ccc(/C=C2/SC(N3CCOCC3)=NC2=O)cc1`?
ST2 IL33 inh: inactive

How did O=C(Nc1ccc(O)cc1)C1CC=CCC1 (configuration not stated) do in these assays?
ST2 IL33 inh: 34%

Results for CCOc1ccc(-c2csc(/C(C#N)=C/c3ccc(OC)cc3)n2)cc1 ?
ST2 IL33 inh: 54%

Results for CCCCOc1nnc(-c2ccc(OC)cc2)c2ccccc12 ?
ST2 IL33 inh: inactive

Results for CCOc1ccc(C(=O)c2cccc([N+](=O)[O-])c2)cc1 ?
ST2 IL33 inh: 31%

Results for Nc1ccc(Oc2ccc(N)c(N)c2)cc1 ?
ST2 IL33 inh: 44%

Results for O=C(Nc1ccc(N2CCOCC2)cc1)c1cccc([N+](=O)[O-])c1 ?
ST2 IL33 inh: 30.0%

How did Cc1nc2ccccc2c2c1C(=O)N(c1ccccc1)C2=O do in these assays?
ST2 IL33 inh: inactive

Results for O=C(O)c1cccc(NC(=O)c2ccc(-c3ccccc3)cc2)c1 ?
ST2 IL33 inh: inactive

How did Cc1ccc(C(=O)NCCC(=O)N2CCc3nc(C)n(C)c(=O)c3CC2)cc1 do in these assays?
ST2 IL33 inh: inactive

What do the screens show for `COc1ccccc1C1CC(c2ccc(Br)cc2)=NN1S(=O)(=O)c1ccccc1` (configuration not stated)?
ST2 IL33 inh: inactive

What do the screens show for `CCSC1=C(C#N)C(c2ccc(C)cc2)C(C(=O)OC)C(=O)N1` (configuration not stated)?
ST2 IL33 inh: inactive

How did CCOc1cc(-c2c(C#N)c(N)n3c(nc4ccccc43)c2C#N)ccc1OC do in these assays?
ST2 IL33 inh: 37%

What do the screens show for `CC1=NN(c2ccccc2)C(=O)/C1=C/c1cccc(Br)c1`?
ST2 IL33 inh: inactive

What do the screens show for `CC(C)(C)S(=O)(=O)c1ccc(NCCc2ccc(S(N)(=O)=O)cc2)nn1`?
ST2 IL33 inh: inactive

What do the screens show for `N#C/C(=C\c1ccc(Cl)cc1)c1nc(-c2ccccc2)cs1`?
ST2 IL33 inh: 51.0%

Results for O=C(c1cccnc1N1CCN(Cc2ccoc2)CC1)N1CCCCC1 ?
ST2 IL33 inh: inactive

What do the screens show for `CCOc1cc(/C=C2/SC(=Nc3ccccc3)NC2=O)ccc1OC`?
ST2 IL33 inh: inactive

What do the screens show for `N#CCSc1nc(-c2ccccc2)c(-c2ccccc2)o1`?
ST2 IL33 inh: inactive

What do the screens show for `O=C(Nc1ccc([N+](=O)[O-])cc1)c1cccc(Cl)c1Cl`?
ST2 IL33 inh: inactive

What do the screens show for `COc1ccccc1Nc1nc(-c2ccc([N+](=O)[O-])cc2)nc2ccccc12`?
ST2 IL33 inh: inactive

How did CCC(C)NC(=O)C1CC(=O)N(c2ccc(F)cc2)C1 (configuration not stated) do in these assays?
ST2 IL33 inh: 33%

How did COc1ccc(N(CC(=O)Nc2ccc(F)cc2)S(=O)(=O)c2ccccc2)c(OC)c1 do in these assays?
ST2 IL33 inh: inactive

What do the screens show for `CCN(CC)c1ccc(C=Nc2cc(Cl)ccc2O)c(O)c1`?
ST2 IL33 inh: inactive

How did CSCCCN1CCN(Cc2ncccc2C)CC1 do in these assays?
ST2 IL33 inh: inactive

Results for Cc1cc(C(=O)Nc2ccc(N3CCOCC3)cc2)ccc1[N+](=O)[O-] ?
ST2 IL33 inh: inactive

Results for CC1=NN(c2ccc(Cl)c(Cl)c2)C(=O)/C1=C/c1ccccc1 ?
ST2 IL33 inh: inactive

Results for CCOc1ccc2c(c1)CN(c1ccc(C)c(Cl)c1)CO2 ?
ST2 IL33 inh: inactive

How did COc1cccc2cc(NC(=O)c3ccc(C)c(C)c3)c(=O)oc12 do in these assays?
ST2 IL33 inh: inactive

How did O=C(Nc1cccc(Cl)c1)c1cccc([N+](=O)[O-])c1 do in these assays?
ST2 IL33 inh: 92%

How did O=C(Nc1cnc2ccccc2c1)C12CC3CC(CC(C3)C1)C2 do in these assays?
ST2 IL33 inh: inactive

What do the screens show for `CCCOc1ccc(C(=O)Nc2cc(-c3nc4ncccc4o3)ccc2C)cc1`?
ST2 IL33 inh: inactive

Results for Cc1ccc(CCn2cc(C3CC=CCC3)nn2)cc1C (configuration not stated) ?
ST2 IL33 inh: inactive
